Over roughly 33,000 sequences, “E-score (-0.5 to 0.5)” has its median near -0.017; the highest 2% begin near 0.3. The entries come from a sample that favours the highest values as a whole.
target: T1, Sut1 (UniProt P53032); assay: PBM E-score (8-mer binding enrichment) (E-score (-0.5 to 0.5)); higher = stronger / more preferred TF binding; conditions: protein concentration: 200 nM; construct: GST-full length
T1 sequence: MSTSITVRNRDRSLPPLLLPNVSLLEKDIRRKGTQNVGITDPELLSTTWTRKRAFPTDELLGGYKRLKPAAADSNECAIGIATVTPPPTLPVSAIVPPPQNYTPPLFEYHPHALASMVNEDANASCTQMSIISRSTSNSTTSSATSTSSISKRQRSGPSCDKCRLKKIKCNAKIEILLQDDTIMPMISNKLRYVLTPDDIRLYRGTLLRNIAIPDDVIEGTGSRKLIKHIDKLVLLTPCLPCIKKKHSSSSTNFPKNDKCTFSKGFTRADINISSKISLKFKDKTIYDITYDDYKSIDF
Method in brief: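 The E-score, a modified Wilcoxon-Mann-Whitney statistic, was computed by the Universal PBM Analysis Suite for every ungapped eight-base word pooled with its reverse complement. Scans behind it were normalised with masliner after bound GST-tagged yeast transcription factors were detected with fluorescent anti-GST. The proteins, at about 100-200 nM, had been applied to universal all-10-mer Agilent arrays made double-stranded by primer extension.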

| Sequence | PBM E-score |
| --- | --- |
| CTCCGGGC | 0.391 |
| CATAATAA | 0.131 |
| AAGAAAAG | 0.116 |
| GACCGGAC | 0.364 |
| AACCGGTC | 0.0286 |
| AAATTTCA | 0.00137 |
| GAACCAGA | -0.185 |
| ATTTAACG | 0.298 |
| CTGACCTC | -0.121 |
| GAAATTAA | 0.333 |
| TAATTTAA | 0.283 |
| CGGGAGAC | 0.132 |
| GGTTCGGA | 0.423 |
| CACCGTGC | -0.263 |
| AGGAGATC | 0.0207 |
| GAGGCTAC | -0.349 |
| ATGTCCGA | 0.45 |
| AAAAAAAC | 0.159 |
| ATACCGGG | 0.0371 |
| AAGTGTCC | 0.0158 |
| ATCAATTG | 0.197 |
| CACAACCA | 0.0851 |
| ACCAACGT | 0.00237 |
| AACTCGAA | -0.0516 |
| AGTTTTTG | 0.28 |

| Sequence | PBM E-score |
| --- | --- |
| CCGGATAA | 0.285 |
| ACGGATAA | 0.103 |
| CGTTAAGC | 0.125 |
| CCCGTTAG | -0.0959 |
| GAATCGGC | 0.0753 |
| AGTTAATA | 0.331 |
| ATAATAAA | 0.339 |
| TACACGGA | 0.335 |
| CTTGAGAA | -0.0815 |
| AAATTAAA | 0.333 |
| ACTCCGTG | 0.473 |
| GCGCAGCA | -0.232 |
| AATTCCGT | 0.317 |
| GCACCCAC | -0.155 |
| TATACGGA | 0.312 |
| ACTCCACT | -0.144 |
| TACTAAAA | 0.207 |
| CTCCGTTA | 0.335 |
| TCCTTCCA | -0.243 |
| CTAACTGA | 0.0767 |
| AGCCTAGA | -0.224 |
| AATATAGC | 0.0924 |
| GAGGTGGA | -0.151 |
| AGAGTTAC | -0.117 |
| CATGTCTC | -0.0334 |

| Sequence | PBM E-score |
| --- | --- |
| GAAAGAAA | 0.294 |
| ATTTCCGC | 0.156 |
| CTCTCGCC | -0.182 |
| CGTTGCAG | -0.136 |
| TATCTCGA | 0.108 |
| CCCTGCTC | -0.0773 |
| AGTTTAAT | 0.069 |
| GATAATAA | 0.234 |
| GGCAATTA | 0.0911 |
| ATTTCAGC | 0.137 |
| GTCGGAAA | 0.355 |
| AGCCACTG | -0.0195 |
| CCCGGAAC | 0.129 |
| CACTCCTG | -0.0764 |
| AGTGGCAT | -0.231 |
| CGTTTATC | 0.171 |
| CCACAAAA | 0.0574 |
| TGACTTAA | 0.153 |
| ACTTCTCA | -0.033 |
| AAACGCGC | -0.123 |
| CCCGAGGA | -0.118 |
| CGGACATC | 0.406 |
| AGGCCCTG | -0.302 |
| TCGGACAA | 0.367 |
| ACTTATAG | 0.0142 |

| Sequence | PBM E-score |
| --- | --- |
| AAGGGGGA | -0.0309 |
| CTATAAAA | 0.183 |
| TAAACGTA | 0.131 |
| AGCTCCCG | -0.173 |
| AAGCCTGA | -0.208 |
| GGCTGTAC | -0.0774 |
| CTAAACTC | 0.225 |
| ATTAGACC | -0.183 |
| GTCCGCGA | 0.347 |
| TCCGTAGA | 0.361 |
| GTACGGAC | 0.297 |
| CTTTATTA | 0.261 |
| AGGAGAAG | -0.165 |
| TATAAAAA | 0.318 |
| ACCACCGT | -0.0843 |
| GACTAATA | 0.196 |
| ACTTCGGG | 0.0676 |
| GTTTATTA | 0.302 |
| GTCGGACA | 0.271 |
| CCGGACTC | 0.476 |
| GTTTGGTA | 0.178 |
| ACGGAGCT | 0.386 |
| AGAGTTTA | 0.27 |
| AACCGAGA | 0.195 |
| ATTCCGGG | 0.295 |

| Sequence | PBM E-score |
| --- | --- |
| AGGTCGAG | -0.257 |
| GGAGTTAC | 0.367 |
| GGGACTGA | -0.185 |
| CAATGGGG | -0.163 |
| CCTGTCAA | -0.085 |
| AGGACTAG | -0.0577 |
| CATATGTC | -0.0849 |
| GGATCGGA | 0.277 |
| GTCCAAAC | -0.0427 |
| AACGGACG | 0.0275 |
| GACTTCAC | -0.00592 |
| ATCGGAGC | 0.358 |
| ACCACTCT | -0.157 |
| GTGCAGGA | -0.23 |
| GATATTAA | 0.285 |
| CGAGCCCG | -0.187 |
| AGTGCATG | -0.0963 |
| AGCTCCAA | 0.0776 |
| GTCCTCAC | -0.0725 |
| AACGGAGA | 0.359 |
| AGACCAAA | 0.026 |
| GATTATAA | 0.154 |
| AGATGGTA | 0.0768 |
| GAAAGTCA | 0.049 |
| CGCGACAG | -0.283 |

| Sequence | PBM E-score |
| --- | --- |
| ATCAATTA | 0.31 |
| TAGAAGCA | -0.0194 |
| AGACTTCA | -0.0862 |
| GCTCATGA | -0.172 |
| CTCGGAAC | 0.182 |
| CTATACTA | 0.21 |
| ACCCGGTC | -0.124 |
| CGGACAAC | 0.309 |
| ACTAATCA | 0.139 |
| GCGGAGAA | 0.279 |
| AATAAATT | 0.237 |
| CTACTATA | 0.281 |
| AAACCGGT | -0.0411 |
| GCCTGGCA | -0.3 |
| AACTAGCG | -0.0241 |
| CGGAGATC | 0.445 |
| ACCAACGC | 0.014 |
| GTCCTACA | -0.0165 |
| AATCCTCG | -0.164 |
| GTATAAGA | 0.103 |
| GAAACTAA | 0.00617 |
| ACTGTGTA | 0.0481 |
| CGTTCGGA | 0.385 |
| ATAAGTTC | 0.261 |
| CACCGACC | -0.226 |

| Sequence | PBM E-score |
| --- | --- |
| GCCGGTAA | 0.121 |
| ATTTTCGA | 0.0872 |
| AGCTCCTC | -0.098 |
| CGACCTGA | -0.184 |
| CCCAAGGC | -0.0767 |
| ACCACACA | 0.109 |
| AGTATCAG | -0.0501 |
| ATATCGGG | -0.0571 |
| AGTTTAAA | 0.335 |
| CTCCGCTA | 0.301 |
| GGCTCCAA | 0.00981 |
| AATCTGGT | 0.047 |
| ATCCCGGG | -0.07 |
| AGGGCCCG | -0.184 |
| CAACGGAG | 0.399 |
| CAATCGAG | -0.309 |
| AGACCTCC | -0.207 |
| ATTTATCG | 0.191 |
| GTCTCGAA | -0.159 |
| CCCGATCA | -0.133 |
| ATAATTAG | 0.235 |
| CCCGGAGC | 0.406 |

Source: the supplement of paper PMC3334620
